# Assay results published in the supplement of paper PMC10646978.
# ± gives the standard deviation.
# Legend:
# Settings in all cases: modulator concentration 10 µM
# [1] = tested on: RAW-Dual (murine macrophage reporter line); assay: NF-kB reporter (SEAP) activity fold change vs agonist alone; higher = enhanced NF-kB activity
# How it was run: (§1)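 In 384-well plates holding 50 000 RAW-Dual murine macrophage reporter cells per well, compound at 10 μM final was pre-incubated for 1 hour at 37 °C, after which a PRR agonist was added overnight. Supernatant SEAP read with QUANTI-Blue at 620 nm absorbance reported NF-κB, and Lucia luciferase read with QUANTI-Luc luminescence reported IRF. Fold change values come from dividing each reporter signal by the mean of agonist-only control wells on the same plate, averaged over replicate plates with propagated errors.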
# [2] = tested on: RAW-Dual (murine macrophage reporter line); assay: IRF reporter (Lucia luciferase) activity fold change vs agonist alone; higher = enhanced IRF activity
# How it was run: as §1
# [3] = tested on: RAW-Dual (murine macrophage reporter line); assay: viability score (confluency relative to resting cells, overnight) (fraction); higher = more viable, active = viable (0.7 or more)
# How it was run: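 Two confluency masks, generated with IncuCyte software over all imaged wells, were applied to IncuCyte images of RAW-Dual macrophages. The cells, in 384-well plates, had been exposed overnight to 10 μM final compound. The viability score is confluency as a fraction of resting cells, and a compound met the cutoff only with both masks above 70% of resting cells.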
# [4] = agonist: CpG ODN 1826 0.5 ug/mL
SMILES,"NF-kB reporter [1, 4]",NF-kB reporter ([1]; agonist: LPS 0.1 ug/mL),NF-kB reporter ([1]; agonist: MPLA […]),IRF reporter ([2]; agonist: 3'3'-cGAMP 10 ug/mL),IRF reporter ([2]; agonist: LPS 0.1 ug/mL),IRF reporter ([2]; agonist: MPLA […]),viability score [3]
CC(=O)OC1CN2CCC1CC2.Cl (stereo unspecified),0.984 ± 0.35,0.984 ± 0.12,0.971 ± 0.061,0.914 ± 0.052,0.869 ± 0.15,0.862 ± 0.081,1 (active)
CC(C)(C)NCC(O)c1cc(Cl)c(N)c(Cl)c1 (stereo unspecified) [Prestw-345],1.89 ± 0.13,0.945 ± 0.072,1.29 ± 0.044,1.03 ± 0.04,0.886 ± 0.06,0.933 ± 0.09,0.988 (active)
CCn1cc(C(=O)O)c(=O)c2c(N)c(F)c(N3CCNCC3)c(F)c21,0.952 ± 0.067,1.09 ± 0.068,0.859 ± 0.073,0.972 ± 0.033,1.47 ± 0.14,1.2 ± 0.2,0.998 (active)
COC12CC(COC(=O)c3cncc(Br)c3)CN(C)C1Cc1cn(C)c3cccc2c13 (stereo unspecified),1.02 ± 0.11,1.01 ± 0.078,1.03 ± 0.13,0.905 ± 0.065,1.16 ± 0.11,1.19 ± 0.16,1.04 (active)
OCC(O)Cc1ccc2c(c1)OCO2 (stereo unspecified),1.02 ± 0.096,0.831 ± 0.062,0.906 ± 0.093,0.988 ± 0.031,1.37 ± 0.19,1.53 ± 0.25,0.994 (active)
CCCCCn1c(=O)c(C(=O)NCc2cccnc2)c(O)c2ccccc21,1.13 ± 0.086,1.25 ± 0.085,0.997 ± 0.062,1.02 ± 0.04,1.31 ± 0.087,1.34 ± 0.12,0.989 (active)
CN1C(=O)C(=Cc2nc3ccccc3c(=O)n2-c2ccccc2)c2ccccc21,1.01 ± 0.088,0.867 ± 0.097,1.65 ± 0.63,1.08 ± 0.052,1.32 ± 0.23,1.29 ± 0.24,1.05 (active)
CCOc1cc(C=C2C(=O)NC(=O)NC2=O)ccc1OCc1c(Cl)cccc1Cl,1.06 ± 0.091,1.01 ± 0.07,0.938 ± 0.11,1.07 ± 0.038,1.35 ± 0.11,1.2 ± 0.14,1.01 (active)
CC(C)NC(C)C(O)c1ccc2c(c1)CCCC2.Cl (stereo unspecified),0.838 ± 0.066,1 ± 0.086,1.1 ± 0.038,0.818 ± 0.091,1 ± 0.099,0.891 ± 0.23,0.994 (active)
COc1ccc2c(c1)[nH]c1c(C)nccc12,0.6 ± 0.047,0.885 ± 0.074,0.949 ± 0.09,0.431 ± 0.019,0.653 ± 0.11,0.594 ± 0.11,1.03 (active)
Cc1cc(C(=O)N2C3CCC2c2cncnc2C3)n(C)n1 (stereo unspecified),0.979 ± 0.074,1.01 ± 0.085,0.917 ± 0.046,0.983 ± 0.085,1.19 ± 0.096,1.11 ± 0.22,1 (active)
COc1ccc(CNCCc2c[nH]c3ccccc23)cc1C,0.373 ± 0.058,0.574 ± 0.054,1.22 ± 0.06,0.782 ± 0.08,1.04 ± 0.052,2.55 ± 0.19,0.154 (inactive)
CN1C(=O)NC(=O)C(=Cc2ccc([N+](=O)[O-])s2)C1=O,1.12 ± 0.12,1.08 ± 0.07,1.05 ± 0.036,0.895 ± 0.098,0.925 ± 0.12,0.914 ± 0.19,1 (active)
CCC1(c2c[nH]cn2)Cc2ccccc2C1.Cl,0.752 ± 0.1,1.11 ± 0.082,0.863 ± 0.05,1 ± 0.05,1.25 ± 0.11,1.07 ± 0.081,0.976 (active)
COC(=O)C1C2C(=O)N(c3ccccc3)C(=O)C12c1ccc(Cl)cc1 (stereo unspecified),1.1 ± 0.094,1.11 ± 0.09,1.01 ± 0.037,1.01 ± 0.04,1.03 ± 0.055,1.08 ± 0.11,1 (active)
CC(O)(CS(=O)(=O)c1ccc(F)cc1)C(=O)Nc1ccc(C#N)c(C(F)(F)F)c1 (stereo unspecified),1.38 ± 0.26,0.966 ± 0.081,0.952 ± 0.053,0.991 ± 0.067,1.05 ± 0.095,1.23 ± 0.17,0.987 (active)
COc1cc2c(c(OC)c1OC)-c1ccc(OC)c(=O)cc1C(NC(C)=O)CC2 (stereo unspecified),2.37 ± 0.14,1.47 ± 0.092,2.59 ± 0.15,0.0948 ± 0.0032,1.87 ± 0.21,2.02 ± 0.27,0.673 (inactive)

SMILES,"NF-kB reporter [1, 4]",NF-kB reporter ([1]; agonist: LPS 0.1 ug/mL),NF-kB reporter ([1]; agonist: MPLA […]),IRF reporter ([2]; agonist: 3'3'-cGAMP 10 ug/mL),IRF reporter ([2]; agonist: LPS 0.1 ug/mL),IRF reporter ([2]; agonist: MPLA […]),viability score [3]
COc1ccc(CCNCc2cccc3ccccc23)cc1OC,0.222 ± 0.016,0.82 ± 0.059,0.867 ± 0.058,0.872 ± 0.047,1.32 ± 0.093,1.44 ± 0.14,0.947 (active)
C=C(C)C1Cc2c(ccc3c2OC2COc4cc(OC)c(OC)cc4C2C3=O)O1 (stereo unspecified),1.6 ± 0.13,1.02 ± 0.1,1.75 ± 0.18,0.515 ± 0.028,1.64 ± 0.27,2.07 ± 0.4,0.924 (active)
CC(C)c1c(CN(C)C(C)Cc2ccccc2)n(C)n(-c2ccccc2)c1=O (stereo unspecified) [Prestw-703],1.35 ± 0.082,1 ± 0.17,1.05 ± 0.067,0.792 ± 0.03,1.02 ± 0.073,0.995 ± 0.14,0.998 (active)
O=C1NC(=S)NC(=O)C1=Cc1ccc(OCc2ccc(F)cc2)c(Cl)c1,0.918 ± 0.092,0.943 ± 0.064,0.802 ± 0.05,0.765 ± 0.02,1.13 ± 0.095,0.824 ± 0.14,1.01 (active)
CCNCC.O=C(O)Cc1ccccc1Nc1c(Cl)cccc1Cl,1.16 ± 0.18,1.08 ± 0.38,0.993 ± 0.058,0.921 ± 0.034,1.21 ± 0.43,1.02 ± 0.11,0.993 (active)
Br.NCCc1cc(O)c(O)cc1O,1.04 ± 0.28,0.911 ± 0.073,1.14 ± 0.08,0.609 ± 0.036,1.32 ± 0.24,1.19 ± 0.19,0.53 (inactive)
Cc1cc(N2CCNCC2)c2ccccc2n1,0.0643 ± 0.01,0.789 ± 0.062,0.899 ± 0.092,0.561 ± 0.045,1.15 ± 0.31,1.15 ± 0.16,0.994 (active)
COc1ccccc1N1C(=O)C(=Cc2ccc(C)s2)C(=O)NC1=S,1.07 ± 0.11,1.08 ± 0.093,0.973 ± 0.084,0.953 ± 0.049,1.8 ± 0.28,1.39 ± 0.14,0.992 (active)
Nc1ccncc1,1 ± 0.24,1.03 ± 0.078,0.879 ± 0.056,0.514 ± 0.022,0.929 ± 0.11,0.976 ± 0.25,0.858 (active)
Cc1cccc2sc(NC(=O)c3cccn(Cc4ccc(Br)cc4)c3=O)nc12,1.06 ± 0.12,1.13 ± 0.096,1.02 ± 0.15,1.04 ± 0.052,1.32 ± 0.084,1.12 ± 0.085,1 (active)
CN1CC(CNC(=O)OCc2ccccc2)CC2c3cccc4c3c(cn4C)CC21 (stereo unspecified),1.02 ± 0.065,0.966 ± 0.11,0.963 ± 0.08,0.986 ± 0.034,1.43 ± 0.14,1.2 ± 0.18,0.997 (active)
COc1ccc2c3c([nH]c2c1)C(C)=NCC3,0.359 ± 0.089,0.917 ± 0.046,0.852 ± 0.054,0.778 ± 0.038,0.771 ± 0.17,0.793 ± 0.15,1 (active)
CCC1(O)C(=O)OCc2c1cc1n(c2=O)Cc2cc3ccccc3nc2-1 (stereo unspecified),0.948 ± 0.074,0.912 ± 0.069,0.889 ± 0.092,1.04 ± 0.033,1.24 ± 0.2,1.41 ± 0.24,0.974 (active)
COc1ccc(-n2c(C)nc3ccc(NC(=O)CC4CCCC4)cc3c2=O)cc1,1.14 ± 0.14,1.06 ± 0.13,0.932 ± 0.075,0.946 ± 0.048,0.925 ± 0.073,0.875 ± 0.15,1.01 (active)
c1ccc2c(c1)Nc1ccccc1S2,1.02 ± 0.25,0.934 ± 0.048,0.881 ± 0.11,0.778 ± 0.026,1.31 ± 0.25,1.32 ± 0.13,0.939 (active)
COc1ccc(OC)c(C=C2C(=O)NC(=O)NC2=O)c1,1.15 ± 0.12,0.845 ± 0.061,1.12 ± 0.061,0.99 ± 0.17,0.995 ± 0.05,1.01 ± 0.16,0.995 (active)
